Source: PubChem BioAssay (NCI)
This is part of a sample that, as a whole, favours compounds with a hit. Of some 83,000 tested, about 20% had one in any assay.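 Single-dose data. Exposure time 48 hours. Values below 10 considered active.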 Unmarked numbers belong to inactive results. Activity calls are given as the source filed them.

What was measured:
Test in all cases: NCI-60 one-dose screen, 48 h (100 = growth as untreated, 0 = no growth, -100 = all killed)
Conditions in all cases: 10 µM unless noted
RPMI-8226 leukemia = tested on: RPMI-8226 leukemia
OVCAR-8 ovarian = tested on: OVCAR-8 ovarian
OVCAR-5 ovarian = tested on: OVCAR-5 ovarian
OVCAR-4 ovarian = tested on: OVCAR-4 ovarian
SK-OV-3 ovarian = tested on: SK-OV-3 ovarian
OVCAR-3 ovarian = tested on: OVCAR-3 ovarian
HS 578T breast = tested on: HS 578T breast
NCI/ADR-RES ovarian = tested on: NCI/ADR-RES ovarian
T-47D breast = tested on: T-47D breast
BT-549 breast = tested on: BT-549 breast
MDA-MB-435 melanoma = tested on: MDA-MB-435 melanoma
SW-620 colon = tested on: SW-620 colon
MCF7 breast = tested on: MCF7 breast
HCT-116 colon = tested on: HCT-116 colon
HCC-2998 colon = tested on: HCC-2998 colon
KM12 colon = tested on: KM12 colon
IGROV1 ovarian = tested on: IGROV1 ovarian

SMILES	growth (RPMI-8226 leukemia)	growth (OVCAR-8 ovarian)	growth (OVCAR-5 ovarian)	growth (OVCAR-4 ovarian)	growth (SK-OV-3 ovarian)	growth (OVCAR-3 ovarian)	growth (HS 578T breast)	growth (NCI/ADR-RES ovarian)	growth (T-47D breast)	growth (BT-549 breast)	growth (MDA-MB-435 melanoma)	growth (SW-620 colon)	growth (MCF7 breast)	growth (HCT-116 colon)	growth (HCC-2998 colon)	growth (KM12 colon)	growth (IGROV1 ovarian)
COc1cc(C(=O)Nc2ccc(N(C)C)cc2)cc(OC)c1OC	97.7%	92.2%	94.7%	93.1%	85.7%	101%	95.5%	87.3%	91.1%	96.7%	1.26% (active)	85.9%	77.8%	89%	92.1%	81%	–
COC(=O)c1cc(=O)nc(N/N=C/c2ccccc2O)s1	–	97.5%	104%	50.8%	103%	88.6%	108%	89.3%	73.1%	94.7%	100%	106%	5.18% (active)	58.7%	89.1%	95.3%	88.6%
COc1cc(/C=C/C(=O)c2ccc(F)cc2)ccc1OCCCCOc1cc2c(cc1OC)C(=O)N1CCCC1C=N2 (stereo unspecified)	-27.4% (active)	8.79% (active)	-4.68% (active)	-11% (active)	10.7%	-28.8% (active)	6.29% (active)	27.1%	1.74% (active)	-49.9% (active)	-71% (active)	-59% (active)	-19.5% (active)	–	-87.5% (active)	–	–
CC(C)C(=O)c1ccc(Cl)s1	–	102%	105%	90.5%	101%	106%	100%	104%	–	104%	106%	107%	88.9%	97%	99.7%	100%	96.2%
CNc1nc2ncn(C)c2c(=O)[nH]1	97.4%	104%	86.7%	93.8%	104%	113%	105%	92.6%	91.4%	88.7%	94.6%	95.7%	96%	–	90.7%	86.8%	–
O=C1C(Cl)=C(SC2=NCCN2)C(=O)c2ccccc21	–	65.8%	97.4%	80.5%	93.5%	46.8%	93.1%	86.8%	49.7%	90.3%	62.7%	95.6%	61.1%	65%	106%	75.5%	49.9%
O=C(CN1CCN(c2cccc(Cl)c2)CC1)N1CCN(c2nnc(-c3ccc(Cl)cc3)c(-c3ccc(Cl)cc3)n2)CC1	-33.5% (active)	–	96.3%	76.8%	105%	72.6%	61.9%	70.6%	–	87.8%	72.3%	76.7%	55.4%	53.5%	83.6%	57.6%	–
CCOC(=O)c1csc(-c2ccc(COC(=O)c3ccccc3)o2)n1	–	111%	102%	116%	107%	116%	111%	109%	102%	116%	101%	112%	92.9%	99.8%	105%	112%	103%
CCN(CC)CCNc1ncnc2c1cnn2-c1ccc(Cl)cc1	96.7%	–	89.6%	90.6%	99.7%	63.1%	77.5%	91.4%	65%	95.1%	-34.8% (active)	63%	75%	77.8%	82.7%	67.5%	–
Cc1ccc(C(=O)Nc2ccc(CN3CCN(C)CC3)c(C(F)(F)F)c2)cc1C#Cc1cnc(N)c2ccc(C#N)cc12	20.2%	27.8%	98.4%	48.8%	2.3% (active)	61.2%	–	49.8%	–	53.1%	10.8%	46.2%	74.2%	13.9%	93%	18.4%	16.3%
O=C(N/N=C/c1ccccc1Cl)c1cccc2ccccc12	–	82.2%	104%	103%	98.6%	110%	–	107%	98.5%	117%	105%	105%	90.9%	102%	110%	97.3%	106%
COc1cc(-c2nc(/C=C3/C(=O)Nc4ccccc43)c3ccccn23)cc(OC)c1OC	–	32.8%	82.9%	76.4%	74.2%	-8.37% (active)	76.9%	47.2%	53.7%	–	55.6%	88.7%	40.1%	67.2%	78.1%	47.6%	51.6%
CC(=O)Oc1cc2ccccc2cc1C(C)C	109%	104%	98.9%	108%	104%	–	99.8%	116%	101%	112%	102%	99.7%	98%	–	99.2%	118%	123%
CC[C@@H](C)/C=C(C)/C=C/C(=O)c1c(O)c(-c2ccc(OC(=O)[C@@]34CC[C@@](C)(C(=O)O3)C4(C)C)cc2)cn(O)c1=O	–	20.4%	55.7%	–	28.3%	30.1%	57.2%	3.91% (active)	34.7%	-0.686% (active)	22.2%	37.3%	15.6%	17.1%	-10.3% (active)	18.4%	-18.6% (active)
CCCCCCCCCCCCCCCCCC(=O)Nc1ccc(O)cc1	77.8%	91.3%	–	104%	98.8%	103%	104%	95.4%	93.6%	62.8%	107%	98.6%	98.9%	106%	120%	100%	105%
COC1=C(OC)C(=O)c2ccccc2C1=O	97.5%	93.3%	101%	74.9%	111%	87.8%	–	94.3%	59.1%	101%	111%	97%	86.3%	96.2%	94.5%	–	104%
CCOP1(=O)CC(C)=C(Cl)C(P(=O)(O)O)C1 (stereo unspecified)	81.9%	91.8%	94.8%	94.5%	110%	113%	107%	96.1%	98.6%	97.4%	–	110%	109%	–	94.4%	105%	–
CCCCCCCCCC(C)NC(=O)CCl (stereo unspecified)	–	88.3%	107%	89.4%	103%	89.3%	102%	101%	82.6%	88.8%	96.3%	103%	86.2%	95.7%	103%	101%	25.6%
Cc1c(CN(C)C)cc(C(C)C)cc1C(C)C	94.5%	106%	115%	98.8%	112%	–	124%	104%	131%	118%	111%	104%	96.7%	–	104%	114%	119%

SMILES	growth (RPMI-8226 leukemia)	growth (OVCAR-8 ovarian)	growth (OVCAR-5 ovarian)	growth (OVCAR-4 ovarian)	growth (SK-OV-3 ovarian)	growth (OVCAR-3 ovarian)	growth (HS 578T breast)	growth (NCI/ADR-RES ovarian)	growth (T-47D breast)	growth (BT-549 breast)	growth (MDA-MB-435 melanoma)	growth (SW-620 colon)	growth (MCF7 breast)	growth (HCT-116 colon)	growth (HCC-2998 colon)	growth (KM12 colon)	growth (IGROV1 ovarian)
NC(N)=Nc1ccc(/C=C2\C=Cc3ccccc32)cc1	–	71.7%	80.7%	77.7%	78.6%	72.9%	–	80.9%	50.6%	81.5%	21.6%	33.5%	25%	47.5%	62.6%	15.2%	51.2%
CCN(CC)CCOC(=O)c1cccnc1	91.4%	97.6%	96.4%	90.1%	96.1%	107%	92%	101%	–	–	96.3%	103%	95.1%	98.1%	–	103%	103%
COc1ccc(C(=O)CN2C(=O)NC(c3ccccc3)(c3ccccc3)C2=O)cc1	–	95.2%	–	99.8%	102%	107%	89.3%	102%	95.2%	105%	104%	96.8%	102%	106%	106%	109%	115%
Cc1c(C(N)=O)sc2c1c(=O)n(Cc1ccccc1)c1nnc(S(C)(=O)=O)n21	–	–	135%	64.5%	103%	79.6%	–	100%	89.4%	78.9%	81.7%	94.3%	73.3%	79.6%	103%	109%	106%
Nc1cc2c(cc1Br)[nH]c(=O)c1ccccc12	–	39.9%	94%	24.8%	62.4%	2.99% (active)	73.3%	63%	29.6%	65.1%	–	61%	15.9%	19.2%	68%	26.2%	19%
O=C(Cc1ccccc1[N+](=O)[O-])c1ccc2c(c1)OCO2	–	104%	104%	102%	90.1%	103%	93.3%	106%	–	92.1%	102%	99%	96.5%	103%	116%	107%	114%
CN1CCN(Cc2ccc(NC(=O)c3cncc(C#Cc4c(N)ncc5ccc(F)cc45)c3)cc2C(F)(F)F)CC1	–	53.8%	-84.6% (active)	36.1%	60%	63.2%	-8.53% (active)	48.2%	–	36.7%	-80.1% (active)	-43.2% (active)	6.26% (active)	–	42.2%	-24.9% (active)	11%
COc1ccc(NC(=O)/C=C(C)/C=C/C=C(C)/C=C/C2=C(C)CCCC2(C)C)cc1	43.9%	37%	94.8%	80.1%	86.2%	66.5%	87.9%	80.1%	17.8%	96.2%	95.7%	69.3%	73.7%	–	97.9%	88.9%	–
Cc1ccc(S(=O)(=O)Nc2cccc(Cn3c(=O)[nH]c4ccc(Oc5ncccn5)cc4c3=O)c2)cc1	61.2%	90.8%	86.7%	90.5%	81.2%	–	89.3%	93.3%	–	65.2%	-10.1% (active)	64.8%	32.5%	59%	81.3%	39.6%	57.8%
COc1cc2cc3cc4cc(OC)c(OC)cc4c(C)[n+]3cc2cc1OC (tested in a mixture with another compound)	43%	76.2%	104%	83.8%	107%	65.9%	90.1%	93.1%	91.7%	–	71%	83.2%	67.6%	–	102%	80.4%	–
C[n+]1c2ccccc2c(Nc2ccc(NS(=O)(=O)CCCCN=C(N)N)cc2)c2ccc(N)cc21	48.6%	54.4%	–	72.9%	51%	68.5%	–	97.5%	21.9%	88.7%	87.8%	59.1%	19.7%	37.3%	40.6%	42.3%	45.9%
CN(CCC#N)c1ccc(/C=C(\C#N)c2cccc(C(F)(F)F)c2)cc1	57.4%	76.1%	76.9%	68.3%	98.1%	–	89.2%	40.3%	–	60.1%	1.34% (active)	40.4%	34.2%	57.6%	78.5%	38.5%	65.7%
Nc1cc(N)c2nc(-c3ccccc3)c(NCCc3ccc(Cl)c(Cl)c3)nc2c1	-60.6% (active)	-90.6% (active)	-76.9% (active)	-85.5% (active)	-80.7% (active)	–	-22.7% (active)	-54.3% (active)	-11.5% (active)	-70.4% (active)	-88.2% (active)	-86.7% (active)	-2.91% (active)	-90.8% (active)	-94.9% (active)	-83.4% (active)	-77.8% (active)
COc1ccc(C(=O)c2no[n+]([O-])c2C(=O)c2ccc(OC)cc2)cc1	-68.1% (active)	–	89.8%	-68.5% (active)	113%	-100% (active)	108%	96.2%	24.7%	–	44.3%	-82.9% (active)	30.9%	-98.1% (active)	110%	–	–
CC1(c2ccc(Br)cc2)NC(=O)NC1=O (stereo unspecified)	113%	97.9%	104%	104%	103%	–	101%	103%	82.2%	90.4%	113%	106%	101%	99.5%	106%	–	102%
C=C(NC(=O)[C@H](C(C)C)N(C)c1cccc2[nH]ccc12)C(=O)OC	6.33% (active)	102%	101%	103%	101%	103%	102%	108%	95.4%	–	102%	110%	99.6%	94.1%	113%	109%	–
O=C(Nc1cccc(Cn2c(=O)[nH]c3ccc(Oc4ncccn4)cc3c2=O)c1)c1cc(Cl)cc(Cl)c1	60.9%	51.4%	–	41.5%	66.5%	81.2%	56.7%	86.3%	–	–	67.3%	89.5%	64%	59.9%	85.6%	–	49%
COc1cc(OC)c(/C=C/c2ccc3ccccc3[n+]2C)c(OC)c1	-20.9% (active)	9.25% (active)	22.3%	28.8%	27.1%	1.43% (active)	–	97.4%	9.72% (active)	-0.0814% (active)	–	13.5%	3.94% (active)	2.2% (active)	13.4%	-49.2% (active)	14.8%
